This passage reports outcome and AC50 results from PubChem BioAssay (EPA / NIEHS).

Usually AC50 stands for the concentration giving half of the maximal activity seen.

Read-out in test [1]: Macrophage colony-stimulating factor (MCSF), CSF1 (gene 1435)
The test can be described thus: BSK_hDFCGF_MCSF: BioMAP Diversity Plus: hDFCGF Assay for Macrophage colony-stimulating factor (MCSF) Biomarker Activity (AID 2283060). The settings on record: primary human foreskin fibroblasts; actives raise or lower the signal. In a few lines:
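Human foreskin primary fibroblasts were treated with test chemical for 24 h, and M-CSF was then measured by ELISA. Data were fitted bidirectionally against DMSO as the negative control and activity baseline.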

A short description of test [2]: BSK_hDFCGF_SRB: Viability Assessment in the BioMAP Diversity Plus: hDFCGF Assay (AID 2283061).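 Further: cells exposed to compound for 24 h before the read.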 To be noted: primary human foreskin fibroblasts. In a few lines:
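Human foreskin primary fibroblasts were treated with compound and assessed 24 h after dosing. Total protein was measured by sulforhodamine B staining (0.1% SRB after 10% TCA fixation, 560 nm read) as a cytotoxicity marker, with bidirectional fitting against DMSO baseline.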

Read-out in test [3]: TIMP metallopeptidase inhibitor 1 (TIMP1), TIMP1 (gene 7076)
The test can be described thus: BSK_hDFCGF_TIMP1: BioMAP Diversity Plus: hDFCGF Assay for TIMP metallopeptidase inhibitor 1 (TIMP1) Biomarker Activity (AID 2283062). The settings on record: primary human foreskin fibroblasts; actives raise or lower the signal. The essentials: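 Primary human foreskin fibroblasts in the hDFCGF system were dosed with compound for 24 h, then TIMP-1 was measured by ELISA. Activity was fitted bidirectionally relative to DMSO control; parallel SRB staining assessed cytotoxicity.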

Read-out in test [4]: Monokine induced gamma interferon (MIG), CXCL9 (gene 4283)
Put plainly: BSK_hDFCGF_MIG: BioMAP Diversity Plus: hDFCGF Assay for Monokine induced gamma interferon (MIG) Biomarker Activity (AID 2283063). The settings on record: primary human foreskin fibroblasts; actives raise or lower the signal. In a few lines:
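ELISA read-out of MIG from primary human dermal fibroblasts 24 h post-dosing. Gain or loss of signal fitted bidirectionally, DMSO as baseline.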

Read-out in test [5]: Matrix Metallopeptidase 1 (MMP1), MMP1 (gene 4312)
Put plainly: BSK_hDFCGF_MMP1: BioMAP Diversity Plus: hDFCGF Assay for Matrix Metallopeptidase 1 (MMP1) Biomarker Activity (AID 2283064). To be noted: primary human foreskin fibroblasts; actives raise or lower the signal. In a few lines: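 hDFCGF primary fibroblasts (human foreskin); chemical added; 24 h; MMP1 by ELISA; bidirectional fit vs DMSO.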

Read-out in test [6]: Vascular cell adhesion molecule 1 (VCAM1), VCAM1 (gene 7412)
Put plainly: BSK_hDFCGF_VCAM1: BioMAP Diversity Plus: hDFCGF Assay for Vascular cell adhesion molecule 1 (VCAM1) Biomarker Activity (AID 2283065).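 On AC50: VCAM-1 protein level quantified by ELISA after 24 h chemical exposure.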 To be noted: primary human foreskin fibroblasts; actives raise or lower the signal. The essentials:
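Primary human foreskin fibroblasts (hDFCGF system) were dosed with chemical and VCAM-1 was measured by ELISA 24 h later. Bidirectional curve fitting used DMSO as negative control and activity baseline.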

Read-out in test [7]: Plasminogen activator inhibitor-1 (PAI1), SERPINE1 (gene 5054)
Put plainly: BSK_hDFCGF_PAI1: BioMAP Diversity Plus: hDFCGF Assay for Plasminogen activator inhibitor-1 (PAI1) Biomarker Activity (AID 2283066). The settings on record: primary human foreskin fibroblasts; actives raise or lower the signal. In a few lines:
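Primary dermal fibroblasts (human foreskin), hDFCGF system; compound 24 h; PAI-1 by ELISA; bidirectional fit vs DMSO control.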

Read-out in test [8]: Intercellular Adhesion Molecule 1 (ICAM1), ICAM1 (gene 3383)
Put plainly: BSK_KF3CT_ICAM1: BioMAP Diversity Plus: KF3CT Assay for Intercellular Adhesion Molecule 1 (ICAM1) Biomarker Activity (AID 2283067). The settings on record: primary human keratinocytes with fibroblasts; actives raise or lower the signal. The essentials:
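Human keratinocyte plus foreskin fibroblast primary co-culture was exposed to chemical for 24 h. ICAM-1 was then quantified by ELISA, and the data were fit bidirectionally against DMSO as the negative control and baseline.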

Read-out in test [9]: Interferon-gamma inducible Protein 10 (IP10), CXCL10 (gene 3627)
The test can be described thus: BSK_KF3CT_IP10: BioMAP Diversity Plus: KF3CT Assay for Interferon-gamma inducible Protein 10 (IP10) Biomarker Activity (AID 2283068). To be noted: primary human keratinocytes with fibroblasts; actives raise or lower the signal. The essentials: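 In a primary skin co-culture of keratinocytes and fibroblasts, IP-10 is quantified by ELISA at 24 h after dosing. SRB staining of parallel wells monitors overt toxicity. Curves are fitted both directions against DMSO.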

Test [10] can be described thus: BSK_KF3CT_SRB: Viability Assessment in the BioMAP Diversity Plus: KF3CT Assay (AID 2283069).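 Further: fitted for both signal gain and loss against DMSO baseline.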 The settings on record: primary human keratinocytes with fibroblasts. In a few lines: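 Keratinocytes co-cultured with foreskin fibroblasts (human primary); chemical added, 24 h; fix 10% TCA, stain 0.1% SRB, A560. Bidirectional fit vs DMSO.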
Read-out in test [11]: Interleukin-1 alpha (IL1a), IL1A (gene 3552)
Put plainly: BSK_KF3CT_IL1a: BioMAP Diversity Plus: KF3CT Assay for Interleukin-1 alpha (IL1a) Biomarker Activity (AID 2283070). To be noted: primary human keratinocytes with fibroblasts; actives raise or lower the signal. In a few lines: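 Chemicals were dosed onto co-cultured human keratinocytes and foreskin fibroblasts, IL-1a was quantified by ELISA at 24 h, and activity was fitted in both directions relative to DMSO controls.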

Read-out in test [12]: TIMP metallopeptidase inhibitor 2 (TIMP2), TIMP2 (gene 7077)
Put plainly: BSK_KF3CT_TIMP2: BioMAP Diversity Plus: KF3CT Assay for TIMP metallopeptidase inhibitor 2 (TIMP2) Biomarker Activity (AID 2283071). To be noted: primary human keratinocytes with fibroblasts; actives raise or lower the signal. The essentials:
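Cells: human keratinocytes co-cultured with foreskin fibroblasts. Treat with chemical, 24 h. Measure TIMP-2 by ELISA; fit curves bidirectionally vs DMSO baseline.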

Read-out in test [13]: C-C motif chemokine 2 (Homo sapiens) (UniProt P13500)
The test can be described thus: BSK_KF3CT_MCP1: BioMAP Diversity Plus: KF3CT Assay for Monocyte Chemoattractant Protein 1 (MCP1/CCL2) Biomarker Activity (AID 2283073). The settings on record: primary human keratinocytes with fibroblasts; actives raise or lower the signal. In a few lines: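 Human keratinocyte plus foreskin fibroblast primary co-culture exposed to chemical for 24 h. MCP-1 levels measured by ELISA. Bidirectional curve fitting relative to DMSO negative control as baseline.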

Read-out in test [14]: Matrix Metallopeptidase 9 (MMP9), MMP9 (gene 4318)
Put plainly: BSK_KF3CT_MMP9: BioMAP Diversity Plus: KF3CT Assay for Matrix Metallopeptidase 9 (MMP9) Biomarker Activity (AID 2283074). To be noted: primary human keratinocytes with fibroblasts; actives raise or lower the signal. In a few lines:
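Human keratinocyte/foreskin fibroblast co-culture; compound added; 24 h; MMP-9 by ELISA; bidirectional fit vs DMSO baseline.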

Read-out in test [15]: urokinase plasminogen activator (uPA), PLAU (gene 5328)
Put plainly: BSK_KF3CT_uPA: BioMAP Diversity Plus: KF3CT Assay for urokinase plasminogen activator (uPA) Biomarker Activity (AID 2283075). The settings on record: primary human keratinocytes with fibroblasts; actives raise or lower the signal. In a few lines:
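ELISA readout of uPA, analyzed for signal gain or loss relative to DMSO, from a human primary keratinocyte–foreskin fibroblast co-culture measured 24 h after chemical treatment.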

Read-out in test [16]: CD40, CD40 (gene 958)
Put plainly: BSK_LPS_CD40: BioMAP Diversity Plus: LPS Assay for CD40 Biomarker Activity (AID 2283076). To be noted: primary human HUVEC with PBMC; actives raise or lower the signal. The essentials:
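Primary human umbilical vein endothelial cells co-cultured with peripheral blood mononuclear cells, LPS-stimulated, were dosed with chemical and read 24 h later. CD40 levels were measured by ELISA and fitted bidirectionally against DMSO as negative control and baseline.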

Read-out in test [17]: E-selectin (Homo sapiens) (UniProt P16581)
Put plainly: BSK_LPS_Eselectin: BioMAP Diversity Plus: LPS Assay for Eselectin Biomarker Activity (AID 2283077). The settings on record: primary human HUVEC with PBMC; actives raise or lower the signal. In a few lines: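 Human umbilical vein endothelial cells co-cultured with peripheral blood mononuclear cells under LPS stimulation; E-selectin measured by ELISA 24 h after chemical dosing. Activity fitted bidirectionally against DMSO as negative control and baseline.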

Read-out in test [18]: Interleukin-8 (IL8), CXCL8 (gene 3576)
The test can be described thus: BSK_LPS_IL8: BioMAP Diversity Plus: LPS Assay for Interleukin-8 (IL8) Biomarker Activity (AID 2283078). The settings on record: primary human HUVEC with PBMC; actives raise or lower the signal. In a few lines:
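Human umbilical vein endothelial cells co-cultured with PBMC were stimulated with LPS; IL-8 levels were measured by ELISA 24 h after chemical dosing. Activity was fitted bidirectionally against DMSO as negative control and baseline.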

Test [19] can be described thus: BSK_LPS_SRB: Viability Assessment in the BioMAP Diversity Plus: LPS Assay (AID 2283079).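 Further: total protein by sulforhodamine B absorbance as a cytotoxicity measure; measured one day after compound addition; fitted in both directions against DMSO so loss or gain of signal counts.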 To be noted: primary human HUVEC with PBMC. In a few lines:
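Human umbilical vein endothelial cells co-cultured with PBMC (LPS system) were dosed for 24 h. Total protein was stained with 0.1% sulforhodamine B after 10% TCA fixation, read at 560 nm, and fitted bidirectionally against DMSO baseline.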

Read-out in test [20]: Interleukin-1 alpha (IL1a), IL1A (gene 3552)
The test can be described thus: BSK_LPS_IL1a: BioMAP Diversity Plus: LPS Assay for Interleukin-1 alpha (IL1a) Biomarker Activity (AID 2283080). To be noted: primary human HUVEC with PBMC; actives raise or lower the signal. In a few lines: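 Human umbilical vein endothelial cells co-cultured with peripheral blood mononuclear cells were LPS-stimulated and exposed to test chemicals for 24 h. IL-1 alpha was quantified by ELISA, with bidirectional curve fitting against DMSO as the negative control and baseline.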

Where “and” joins values, the source holds several entries; their conditions need not be identical. Equal entries are not always repeated. Some compounds were tested as several samples or in several runs, with calls that do not always agree. Calls of active or inactive are those of the source. How the source made its calls: active means hit-call score of the fitted dose curve at least 0.9, where 1 is the maximum; inactive means score below 0.9.

Chain of E-selectin (Homo sapiens) (P16581 whole entry, looked up): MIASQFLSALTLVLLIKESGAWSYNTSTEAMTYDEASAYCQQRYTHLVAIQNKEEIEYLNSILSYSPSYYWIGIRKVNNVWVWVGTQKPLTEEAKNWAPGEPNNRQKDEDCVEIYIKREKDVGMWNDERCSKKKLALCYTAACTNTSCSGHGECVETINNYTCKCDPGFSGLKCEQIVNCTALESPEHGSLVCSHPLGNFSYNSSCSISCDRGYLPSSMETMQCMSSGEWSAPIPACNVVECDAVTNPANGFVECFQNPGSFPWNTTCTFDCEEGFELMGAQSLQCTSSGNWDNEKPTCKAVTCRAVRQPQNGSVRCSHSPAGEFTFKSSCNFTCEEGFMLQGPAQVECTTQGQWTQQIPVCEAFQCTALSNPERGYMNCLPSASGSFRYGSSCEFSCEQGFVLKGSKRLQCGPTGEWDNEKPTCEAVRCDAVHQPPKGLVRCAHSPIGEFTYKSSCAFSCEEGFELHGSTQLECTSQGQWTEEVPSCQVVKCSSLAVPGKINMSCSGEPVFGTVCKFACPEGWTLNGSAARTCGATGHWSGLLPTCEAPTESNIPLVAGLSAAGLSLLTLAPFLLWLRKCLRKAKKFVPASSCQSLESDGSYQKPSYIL

Turning to `O=C(O)C(F)(F)C(F)(F)C(F)(F)C(F)(F)F`, the outcome in test [1], in test [2], in test [3], in test [4], in test [5] and in test [6] was inactive. Besides, the outcome in test [7], in [8], in test [9], in test [10], in [11] and in test [12] was inactive. Besides, the result in [13], in [14], in test [15], in test [16], in test [17] and in test [18] was inactive. The outcome in test [19] and in [20] was inactive.
As for `O=S(=O)(OCC(F)F)C(F)(F)F`, the result in test [1], in test [2], in test [3], in test [4], in test [5] and in test [6] was inactive. Also, the result in test [7], in test [8], in test [9], in test [10], in test [11] and in test [12] was inactive. In addition, the result in test [13], in [14], in test [15], in test [16], in test [17] and in test [18] was inactive. For the same compound, the result in test [19] was inactive. Also, the concentration at half-maximal activity (AC50) in [7] was 1.42 µM (active).
For the compound `CCCCCCOC(=O)c1ccccc1O`, the AC50 was 34.8 µM (active) and 35.1 µM (active) in test [1]; 40 µM (active) and 44.8 µM (active) in [2]; 39.7 µM (active) and 31.2 µM (active) in test [3]; 18.2 µM (active) and 21.3 µM (active) in test [4]; 35.8 µM (active) in test [5]; 33.1 µM (active) and 35.3 µM (active) in test [6]. For the same compound, the AC50 was 39.3 µM (active) and 39.6 µM (active) in test [7]; 32.8 µM (active) in [13]; 41.9 µM (active) and 24.5 µM (active) in [16]; 38.1 µM (active) and 44.8 µM (active) in test [17]; 41.9 µM (active) and 38.9 µM (active) in test [18]; 43.2 µM (active) and 42.1 µM (active) in test [19]. Also, the result in [8], in test [9], in test [10], in test [11], in test [12] and in [13] was inactive. Moreover, the result in test [15] and in test [20] was inactive.
With `FC1CC(F)(F)C(F)(F)C1(F)F` (centres undefined), the result in test [1], in [2], in test [3], in [4], in test [5] and in [6] was inactive. The result in [7], in test [8], in [9], in test [10], in test [11] and in test [12] was inactive. Also, the outcome in test [13], in test [15], in test [16], in test [17], in test [18] and in test [19] was inactive. Also, in [2], the half-maximal activity concentration (AC50) is 21.1 µM (active).
